Screens: PubChem BioAssay, The Scripps Research Institute Molecular Screening Center
TEAD-YAP block – TEAD-YAP interaction inhibition; 1.4% of 640,000 active; inhibition, % at 9.12 µM; AID 1259422; HEK-TIYL cells, TEAD-Gal4/YAP UAS-luciferase luminescence; in the data active = inhibition above about 32%
GPR151 ag – human GPR151 activation | activation, % at 11.2 µM | Q8TDV0 | PathHunter beta-arrestin GPR151 cells, luminescence | 1% of 650,000 active; in the data active = activation above about 4.9%
FBW7 act – activators of human E3 ligase FBW7. Q969H0. AlphaScreen FBW7–phospho-cyclin E peptide binding, activator screen. normalized activity (activation), % at 26.1 µM. 0.13% of 650,000 active. AID 1259310; in the data active = normalized activity above about 1.9%;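 note: purified mutant Fbw7 with reduced substrate affinity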
Target sequence (Q969H0 whole entry, looked up): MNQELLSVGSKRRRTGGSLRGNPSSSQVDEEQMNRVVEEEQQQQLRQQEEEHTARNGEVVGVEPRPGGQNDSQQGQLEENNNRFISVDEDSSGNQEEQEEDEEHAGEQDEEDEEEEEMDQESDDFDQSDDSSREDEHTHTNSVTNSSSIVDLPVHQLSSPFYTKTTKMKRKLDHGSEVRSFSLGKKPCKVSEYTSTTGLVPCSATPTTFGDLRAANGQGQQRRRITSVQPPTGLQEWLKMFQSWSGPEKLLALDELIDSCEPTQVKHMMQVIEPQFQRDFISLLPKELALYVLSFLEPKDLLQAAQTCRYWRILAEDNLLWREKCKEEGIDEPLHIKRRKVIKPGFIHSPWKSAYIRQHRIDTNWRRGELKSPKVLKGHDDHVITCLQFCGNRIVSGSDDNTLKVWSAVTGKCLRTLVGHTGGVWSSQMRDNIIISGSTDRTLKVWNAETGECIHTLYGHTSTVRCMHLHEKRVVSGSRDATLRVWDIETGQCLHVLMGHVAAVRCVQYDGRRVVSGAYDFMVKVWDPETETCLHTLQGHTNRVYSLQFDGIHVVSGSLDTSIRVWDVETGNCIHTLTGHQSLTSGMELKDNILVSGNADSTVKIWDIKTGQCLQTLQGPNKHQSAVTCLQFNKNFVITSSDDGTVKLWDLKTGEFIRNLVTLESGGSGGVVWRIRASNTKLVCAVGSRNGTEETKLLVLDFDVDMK
MITF inh – inhibitors of human MITF; O75030; AlphaScreen MITF homodimerization, bead proximity signal; inhibition, % at 2.6 µM; 0.91% of 650,000 active; in the data active = inhibition above about 50%
Large screens that a line does not name were inactive. Compounds with a hit are over-represented: about 3.5% of the library has one in this group of screens.

CC1CCN(CCOCCOc2ccc3ccccc3c2)CC1	none
Fc1cccc(-c2nnc3ccc4ccccc4n23)c1	none
CCC(=O)NC(c1ccc(N(C)C)cc1)c1ccc2cccnc2c1O (stereo unspecified)	TEAD-YAP block 69
Cc1cnc(Nc2cnccn2)nc1NCCc1ccc(O)cc1	TEAD-YAP block 35.7
COC(=O)Nc1ccc(C(C)(C)C)cc1[N+](=O)[O-]	none
CC(=O)NC(c1ccc(N(C)C)cc1)c1ccc2cccnc2c1O (stereo unspecified)	TEAD-YAP block 82, MITF inh 59
Cc1ccc(Nc2nc(N)c3ccccc3n2)cc1Cl	TEAD-YAP block 35
Cc1ccc(C(=O)Nc2ncc([N+](=O)[O-])s2)cc1	TEAD-YAP block 82
COc1cccc(/C=N/NC(=O)c2cc(-c3cccn3C)n[nH]2)c1O	TEAD-YAP block 38.2
CCOC(=O)c1c(NC(=O)c2ccccc2F)sc2c1CCCC2=O	none
O=C(OC1Cn2c(=O)ccc(=O)n2C1)c1ccc([N+](=O)[O-])cc1	none
Cc1ccc(NC(=O)Cc2nn(C)c(=O)c3ccccc23)cc1	TEAD-YAP block 42
Cc1cc(=O)oc2c3c(ccc12)OC(=O)/C3=C\c1ccccc1	none
CCOC(=O)N1CCc2c(sc(NC(=O)CCOc3ccccc3)c2C#N)C1	TEAD-YAP block 38
Cn1nccc1Nc1nc(NCCN2CCOCC2)c2ncn(-c3ccsc3)c2n1	TEAD-YAP block 49.6
COc1ccc(-c2cnc(SCCNC(=O)CCCc3ccccc3)[nH]2)cc1	none
CCOc1ccc(C2Oc3ccc(Br)cc3C=C2[N+](=O)[O-])cc1OCC (stereo unspecified)	TEAD-YAP block 41
CCCC1(C2CCN(C(=O)c3ccc(C)s3)CC2)NC(=O)N(CC2CCCO2)C1=O (stereo unspecified)	none
CN1C(C(=O)N2CCCc3ccccc32)=CC(c2ccc(F)cc2)=NS1(=O)=O	none
COc1cc(-c2cn[nH]c2)cc2c(=O)[nH]c(C(N)c3ccc(Cl)cc3)nc12 (stereo unspecified)	none
COc1ccc(C(=O)Nc2nc3c(cc4c5c(cccc53)CC4)s2)cc1	none
Cc1cc2c(cc1C)NC(c1cc3c(cc1[N+](=O)[O-])OCO3)C1=C(CC(C)(C)CC1=O)N2 (stereo unspecified)	TEAD-YAP block 72
Cc1ccc(Nc2nc(NCc3ccccc3)c3ccccc3n2)cc1	TEAD-YAP block 36
CCCNC(=O)c1ccc(Cl)cc1Cl	none
Cc1cc(Br)ccc1Nc1ncnc2c1cnn2C	none
COc1cc2nc(Nc3nc4ccccc4n3C)nc(NCCCN3CCCC3=O)c2cc1OC	none
CC(=O)Nc1ccc(N=Cc2c(C)[nH]n(-c3ccc(C)cc3)c2=O)cc1	none
CCN1CCN(c2c(Cl)cccc2NC(=O)c2ccc(Cl)s2)CC1	none
CCNC(=O)CCSc1nnc(-c2ccccc2C)o1	none
Cc1cc(C)c(NC(=O)CS(=O)CC(=O)Nc2ccc3c(c2)CCC3)c(C)c1 (stereo unspecified)	none
N#Cc1ccsc1NC(=O)c1cccc2ccccc12	TEAD-YAP block 47
O=C(NC1CCN(Cc2ccccc2)CC1)c1ccc2cncc(-c3ccccc3)c2n1	TEAD-YAP block 65
Cc1ccc(C(=O)NC(O)(C(F)(F)F)C(F)(F)F)cc1	none
CCN1C(=O)N(CC)C(NNC(N)=S)C1NNC(N)=S (stereo unspecified)	TEAD-YAP block 90
Cc1ccc2nc(C3C(=O)c4ccccc4C3=O)ccc2c1	TEAD-YAP block 54
COc1ccc(-n2nc(C(=O)NCCN(C)C)c3ccccc3c2=O)cc1	none
O=C(c1ccc2cncc(-c3ccccc3)c2n1)N1CCCCC1	TEAD-YAP block 50
CCN(CC)C(c1ccc(C)cc1)c1nnnn1CC1CCCO1 (stereo unspecified)	none
Cc1c(-c2ccc(F)cc2)[n+](=O)c2c(n1[O-])CCCC2	none
Cc1nn(C)c(C)c1NS(=O)(=O)c1ccc(C(C)(C)C)cc1	TEAD-YAP block 55
CC(C)CNc1nc2c(c(=O)n(Cc3ccccc3)c(=O)n2C)n1C	none
c1cncc(Nc2nc(NCCN3CCOCC3)c3ncn(-c4ccsc4)c3n2)c1	TEAD-YAP block 50.9
O=S1(=O)CCC(n2c(O)c(/C=C3\C=NN=C3c3ccccc3)sc2=S)C1 (stereo unspecified)	none
CC(O)c1ccc(Nc2nccc(-c3cccc(NS(C)(=O)=O)c3)n2)cc1 (stereo unspecified)	TEAD-YAP block 76.5
Cc1ccc(/C=C2\SC(=S)N(CCCC(=O)N3CCOCC3)C2=O)cc1	none
O=C(N/N=C/c1ccc(O)c(O)c1)c1cccc(N/N=C/c2ccc(O)c(O)c2)c1	MITF inh 105
COc1ccc(-c2nc(-c3cccs3)no2)cc1	TEAD-YAP block 75
Clc1ccc(-c2cn3c4ccccc4n(CCN4CCCCC4)c3n2)cc1	FBW7 act 5.0
O=C(c1ccc2cncc(-c3ccccc3)c2n1)N1CCOCC1	TEAD-YAP block 36
Cc1ccc(-c2nc(-c3ccccn3)no2)cc1Cl	TEAD-YAP block 84
O=C(NCc1cccnc1)c1cnc(NCc2cccnc2)s1	none
CCCc1nc2ccccc2n1C(=O)CCC(=O)O	none
CCOc1ccc(CN2CCC(C(=O)N3CCCC3)CC2)cc1	none
Oc1ccc(CCNc2nc(Nc3ccncc3)nc3c2ncn3-c2ccccc2)cc1	TEAD-YAP block 56
N#Cc1ccc2c(c1)N(Cc1ccccc1F)C(=O)C1CCCN21 (stereo unspecified)	none
CCOc1ccc(C(c2nnnn2Cc2ccccc2)N2CCN(C)CC2)cc1 (stereo unspecified)	none
CC(C)(C)C1CCC(OC(=O)Nc2ccc3ccccc3c2)CC1 (stereo unspecified)	TEAD-YAP block 80
COC(=O)c1cc(OC)c(OC)cc1NC(=S)NC(=O)c1ccccc1	TEAD-YAP block 33
Cn1c(Nc2nc(NCCc3ccc(O)cc3)c3ncn(C4CCCCC4)c3n2)nc2ccccc21	TEAD-YAP block 35
CCN(CC)S(=O)(=O)c1cc(C(=O)Nc2cccc(O)c2)c(Cl)cc1Cl	none
CS(=O)(=O)Nc1ccccc1C(=O)NC1CCCCCC1	none
Cc1ccc(N2CC(C(=O)O)CC2=O)c(C)c1 (stereo unspecified)	none
COc1cccc(/C=N/Nc2ncccc2[N+](=O)[O-])c1O	TEAD-YAP block 97.7
COC(=O)c1ccc(C)c(NS(=O)(=O)c2ccc3c(c2)OCCO3)c1	TEAD-YAP block 57
COCCNC(=S)NNC(=O)c1ccc(Cl)cc1Cl	none
